Where “and” joins values, the source holds several entries; their conditions need not be identical. Identical values can stand only once. Calls of active or inactive are those of the source.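 How the source made its calls: active means compounds whose cell count with miR-34 switched on is under 0.7 times the count with it off; inactive means the rest.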
Test: viability loss with induced miR-34 in A549 – imaging, A549 dox-inducible miR-34, nuclei and caspase counts, primary screen (AID 1347080); further: test concentration not given here
Conditions: A549 miR-34 inducible, Hoechst nuclei count, 48 h; stronger effect = lower value

Structure (SMILES) | fold change
C=CCN1C[C@@H](C)N([C@H](c2ccc(C(=O)N(CC)CC)cc2)c2cccc(OC)c2)C[C@@H]1C | 1.1 (inactive)
N#CC(=Cc1ccc(O)c(O)c1)C(N)=S | 0.981 (inactive)
CCNC(=O)[C@H]1O[C@@H](n2cnc3c(N)ncnc32)C(O)[C@H]1O (some centres not stated) | 1.03 (inactive)
C[C@@H]1O[C@H](C[N+](C)(C)C)C[C@H]1O | 1.05 (inactive)
c1ccc2cc(CC3=NCCN3)ccc2c1 | 1.06 (inactive)
CCCCC[C@@H](/C=C/C=C\C/C=C\C/C=C\CCCC(=O)O)OO | 0.973 (inactive)
C=CCN1CCC23c4c5ccc(O)c4O[C@H]2C(=O)CC[C@@]3(O)C1C5 (some centres not stated) | 1.07 (inactive)
CCCCCC1OC1C/C=C\CCCCCCCC(=O)O (configuration not stated) | 0.986 (inactive)
Oc1ccc2c3c1O[C@H]1c4[nH]c5ccccc5c4C[C@@]4(O)C(C2)N(CC2CC2)CCC314 (some centres not stated) | 1.01 (inactive)
COc1cc(C(O)CN)ccc1O (configuration not stated) | 1.05 (inactive)
N#CC(C#N)=Cc1ccc(O)cc1 | 1.08 (inactive)
NC1CC1c1ccccc1 (configuration not stated) | 0.977 (inactive) and 0.888 (inactive)
CCCCC/C=C\C/C=C\C/C=C\C/C=C\CCCC(=O)NCCO | 0.996 (inactive) and 0.983 (inactive)
O=C(NC1CN2CCC1CC2)c1cc2ccoc2cn1 (configuration not stated) | 0.991 (inactive)
CN1CCC[C@@H]1Cc1c[nH]c2ccc(Nc3ncccc3[N+](=O)[O-])cc12 | 1.01 (inactive)
C[C@@H]1O[C@@H](O[C@H]2C[C@@H](O)[C@]3(CO)[C@@H]4C(CC[C@]3(O)C2)[C@@]2(O)CC[C@H](C3COC(=O)C3)[C@@]2(C)C[C@H]4O)[C@H](O)[C@H](O)[C@H]1O (some centres not stated) | 0.861 (inactive)
NC(CCP(=O)(O)O)C(=O)O (configuration not stated) | 1.04 (inactive)

Same assay, conditions: A549 miR-34 inducible, Hoechst nuclei count, 48 h; measured here: relative caspase fold change +Dox/-Dox

Structure (SMILES) | fold change
CC(C)(C)OC(=O)NC1[C@H]2CNC[C@@H]12 (some centres not stated) | 1.39
O=C1CC[C@@]2(O)C3Cc4ccc(O)c5c4C2(CCN3CC2CC2)[C@H]1O5 (some centres not stated) | 1.19
N=C(N)c1ccc(CS(=O)(=O)F)cc1 | 1.07
NC(CP(=O)(O)O)C(=O)O (configuration not stated) | 2.04
CCCCC/C=C\C/C=C\CCCCCCCC(=O)NCCO | 1.07 and 1.16
CCCCCCCCCCCCCCCCOC[C@@H](COP(=O)([O-])OCC[N+](C)(C)C)OC(C)=O | 0.996
CCCCC/C=C\C/C=C\C/C=C\CCCCCCC(=O)NCCO | 1.55 and 0.675
CCCCC/C=C\C/C=C\C/C=C\C/C=C\CCCC(N)=O | 1.34 and 1.46
CCCCC/C=C\C/C=C\C/C=C\C/C=C\CCCCCC(=O)NCCO | 1.64 and 1.22
CCCCC/C=C\C[C@@H](/C=C/C=C\C/C=C\CCCC(=O)O)OO | 1.25
CCCCC/C=C\C=C\[C@H](CCCCCCCC(=O)O)OO | 1.23
C[C@]12Cc3cn4c(nc3C=C1CCC1C2CC[C@@]2(C)[C@H]1CC[C@@]2(O)C#N)nc1ccccc14 (some centres not stated) | 0.934
CC(N)c1cccc(Cl)c1Cl (configuration not stated) | 0.961
C=CCN1CC[C@]23CCCCC2[C@H]1Cc1ccc(O)cc13 (some centres not stated) | 0.636
Clc1ccc(C2CC3CCC2N3)cn1 (configuration not stated) | 1.19
O=C1/C(=C/c2ccccc2)C[C@@]2(O)[C@H]3Cc4ccc(O)c5c4[C@@]2(CCN3CC2CC2)[C@H]1O5 | 1.39
COc1ccc2c(c1)C13CCCCC1C(C2)N(C)CC3 (configuration not stated) | 1.15
CCCC[C@H]1C(=O)O[C@H](C)[C@H](NC(=O)c2cccc(NC=O)c2OC)C(=O)O[C@@H](C)[C@@H]1OC(=O)CC(C)C | 0.897
CCCCC[C@@H](/C=C/C=C\CCCCCCCC(=O)O)OO | 1.1
CCCCC/C=C\C/C=C\C/C=C\C=C\[C@H](CCCC(=O)O)OO | 1.08

Structure (SMILES) | fold change
N[C@@]1(C(=O)O)CC[C@@H](C(=O)O)C1 | 2.1
C=CCN1C[C@@H](C)N([C@H](c2ccc(C(=O)N(CC)CC)cc2)c2cccc(OC)c2)C[C@@H]1C | 1.18
N#CC(=Cc1ccc(O)c(O)c1)C(N)=S | 1.34
CCNC(=O)[C@H]1O[C@@H](n2cnc3c(N)ncnc32)C(O)[C@H]1O (some centres not stated) | 1.36
C[C@@H]1O[C@H](C[N+](C)(C)C)C[C@H]1O | 1.87
c1ccc2cc(CC3=NCCN3)ccc2c1 | 1.69
CCCCC[C@@H](/C=C/C=C\C/C=C\C/C=C\CCCC(=O)O)OO | 0.92
CO/C1=C\C(C)=C\[C@@H](C)[C@@H](O)[C@@H](C)C/C(C)=C/C=C/[C@H](OC)[C@@H]([C@@H](C)[C@@H](O)[C@H](C)[C@@]2(O)C[C@@H](O)[C@H](C)[C@@H](C(C)C)O2)OC1=O | 1.29
C=CCN1CCC23c4c5ccc(O)c4O[C@H]2C(=O)CC[C@@]3(O)C1C5 (some centres not stated) | 1.06
CCCCCCCCCCCCCC(=O)O[C@@H]1[C@@H](C)[C@@]2(O)[C@@H](C=C(CO)C[C@@]3(O)C(=O)C(C)=C[C@@H]23)C2C(C)(C)[C@@]21OC(C)=O (some centres not stated) | 1.62
CCCCCC1OC1C/C=C\CCCCCCCC(=O)O (configuration not stated) | 1.2
Oc1ccc2c3c1O[C@H]1c4[nH]c5ccccc5c4C[C@@]4(O)C(C2)N(CC2CC2)CCC314 (some centres not stated) | 1.69
COc1cc(C(O)CN)ccc1O (configuration not stated) | 2.66
N#CC(C#N)=Cc1ccc(O)cc1 | 1.22
NC1CC1c1ccccc1 (configuration not stated) | 1.3 and 1.48
CCCCC/C=C\C/C=C\C/C=C\C/C=C\CCCC(=O)NCCO | 0.958 and 0.763
O=C(NC1CN2CCC1CC2)c1cc2ccoc2cn1 (configuration not stated) | 1.41
CN1CCC[C@@H]1Cc1c[nH]c2ccc(Nc3ncccc3[N+](=O)[O-])cc12 | 1.84
C[C@@H]1O[C@@H](O[C@H]2C[C@@H](O)[C@]3(CO)[C@@H]4C(CC[C@]3(O)C2)[C@@]2(O)CC[C@H](C3COC(=O)C3)[C@@]2(C)C[C@H]4O)[C@H](O)[C@H](O)[C@H]1O (some centres not stated) | 1.72
NC(CCP(=O)(O)O)C(=O)O (configuration not stated) | 2.08

Source: PubChem BioAssay
